Bioassay records from PubChem BioAssay.
aSyn UTR act: Activators working through SNCA 5'UTR binding (MLPCN) | activity score, % (tested at 7.5 µM), hits read low | alpha-synuclein 5'UTR reporter, activators screen | actives 7.1% (n = 300,000) | AID 1814; in the data active = activity score below about -60%
Hits are given with their value; – = inactive. Not all results are given here.

SMILES	aSyn UTR act
O=S(=O)(Nc1ccc(-c2nc3cccnc3s2)cc1)c1ccccc1F	-84
COc1ccc(/C=N/NC(=S)Nc2ccccc2)cc1	-72
CC(C)CNC(=S)NC(=O)c1ccccc1Cl	-93
CC(/C=C1\SC(=Nc2cccnc2)NC1=O)=C\c1ccccc1	-113
COc1cc(NC(=O)c2cccs2)ccc1NC(=O)c1ccco1	-149
Cc1ccsc1C(=O)Nc1ccc(OCc2ccccc2)cc1	-191
CC(Cc1cccs1)NC(=O)Nc1ccc([N+](=O)[O-])cc1 (stereo not given)	-75.4
CSc1ccccc1NC(=O)COc1ccccc1C	-107
C=C(CC)C(=O)c1ccc(OCC(=O)O)c(Cl)c1Cl	-67
c1ccc2c(c1)CCN(c1ncnc3c1[nH]c1ccccc13)C2	-102
O=C(NC(=S)NCCO)c1sc2ccccc2c1Cl	-143
CC(=O)Nc1cnc(NC(=O)c2cccc(F)c2)cc1C	-148
CC(=O)c1ccc(N(C(=O)Cc2c[nH]c3ccccc23)C(C(=O)NC2CCCCC2)c2cccs2)cc1 (stereo not given)	-84
CC(=O)Nc1ccc(/C=C2\CCc3ccccc3C2=O)cc1	-118
O=C(NC1CCCCC1)c1ccc2c(c1)OCCO2	-82
CN(C(=O)COC(=O)c1c2c(nc3ccccc13)/C(=C/c1cccc([N+](=O)[O-])c1)CCC2)C1CCS(=O)(=O)C1 (stereo not given)	–
Oc1ccc(CN2CCc3ccccc3C2)c2cccnc12	–
Cc1nnc(NC(=O)c2ccc(Br)cc2)s1	-96
CN(C(=O)c1cc2c(=O)n3ccccc3nc2n1C)C1CCCCC1	-89.6
CC1Cc2ccccc2N1C(=O)/C=C/c1cccc(F)c1 (stereo not given)	-170
Cc1cc(N2CCOCC2)nc2ccc(NC(=O)CCC(=O)N3CCC(C)CC3)cc12	-105
O=C(Nc1ccc(Cl)cn1)c1cc2c(s1)-c1ccccc1OC2	-111
CCCN=Cc1sc2ccc(OCC)cc2c1O	-126
Oc1nc(Nc2ccccc2)sc1/C=C1\C=Nc2ccccc21	-112
O=C(Nc1cc(Cl)cc(Cl)c1)c1cccc(OC(F)F)c1	-98
SMILES	aSyn UTR act
CC1Sc2n(c3ccccc3[n+]2C)N=C1c1ccccc1 (stereo not given)	-63.3
COc1ccc(OCc2cc(C(=O)N3CCN(CC4CC4)CC3)no2)c(Cl)c1	-87
COc1ccc(-c2cn3ccccc3n2)cc1OC	-171
O=C(/C=C/c1cccc(Cl)c1)Nc1ncccn1	-76.2
Cc1ccc(C(=O)Nc2cccc(-c3ccc(N4CCOCC4)nn3)c2)cc1C	-73
CN(C)c1ccc(/C=N/NC(=S)NCc2ccco2)cc1	-126.6
COCc1cc(C)nc(SCC(=O)c2ccc(O)c(O)c2)c1C#N	-80
COc1ccc(-c2ccc(SCC(=O)c3cccs3)nn2)cc1	-94.5
Cc1ccc(-c2nnc(COC(=O)c3cccs3)o2)cc1	-64
CCCCOC(=O)c1ccc(Nc2ncnc3nc[nH]c23)cc1	-118
C/C(N)=C(/C#N)C(=O)COC(=O)c1cc(C)n(-c2ccc(F)cc2)c1C	-109
Cc1ccc(CNc2nc(Cl)c(C#N)s2)cc1	-146
COc1ccccc1Nc1nc2ccccc2[nH]1	-120
O=c1[nH]c(=O)n([C@H]2C[C@H](O)[C@@H](CO)O2)cc1F	–
Cc1cc(C(=O)CSc2nc3ccccc3c(=O)[nH]2)c(C)n1C	-130.4
CCN(CC)S(=O)(=O)c1ccc(N/N=C/c2ccc(O)cc2O)nc1	–
O=C(c1ccc2c3n(nc2c1)-c1ccccc1CO3)N1CCOCC1	-114
Cc1ccc(OCc2ccc(C(=O)Nc3nc4ccccc4n3Cc3ccccc3)o2)c([N+](=O)[O-])c1	–
CC1CCC(NC(=O)c2ccc3snnc3c2)CC1 (stereo not given)	-86
COC(=O)c1ccccc1NC(=O)/C=C/c1ccco1	-68.3
Cc1ccc(N=Nc2c(N)n[nH]c2N)cc1	-93
CCCc1cc(C(=O)NCC(C)C)no1	-106
CCn1c(C)cc(/C=C2/SC(=S)NC2=O)c1C	-67
Cn1cnnc1SCC(=O)Nc1ccc2nc(SCc3ccccc3F)sc2c1	-163
CSC(=CC(=O)c1ccccc1)SC	-77
SMILES	aSyn UTR act
CC(=O)NCc1ccc(-c2csc(-c3cccs3)n2)cc1	-126
CSCc1nc2sc(C(=O)Nc3nc(C)cs3)c(C)c2c(=O)[nH]1	-92.4
Cc1nn(-c2ccccc2)c(Cl)c1/C=N/Nc1nc2ccccc2n1C	-121
Cc1cc(C)n(-c2nc3ccccc3s2)n1	-168
Cc1ccc(CSc2nnc(SCC(=O)N/N=C/c3c(C)nn(-c4ccccc4)c3C)s2)cc1	-114.5
CCOc1ccccc1C1C2=C(COC2=O)Nc2cc3c(cc21)OCO3 (stereo not given)	–
O=C1CN(C(=O)c2cccc(Br)c2)c2ccccc2N1	-85
COc1ccc(O)c(-c2cc(-c3ccc(F)cc3)n[nH]2)c1	-121
Cc1ccc2nc(-c3cc(N)cc(N)c3)oc2c1	–
Cc1ccc2cc(CN(CCN(C)C)C(=O)Nc3ccc(Cl)cc3)c(=O)[nH]c2c1	-83
CC(C)(C)c1ccc(C(=O)c2cn[nH]c2-c2ccccc2O)cc1	-133.5
CCO[C@@H]1OC(C(=O)NCc2nc3ccccc3[nH]2)=C[C@H](C2CC2)[C@H]1CCCO	-119.3
Cc1ccc(-c2ccc(/C=C3\SC(N4CCOCC4)=NC3=O)o2)cc1	-72
Cc1ccc(C)c(OCc2cc(C(=O)N3CC[C@H](O)C3)no2)c1	-127
Cc1cc(C(=O)CN2CCCC(C)C2)c(C)n1-c1ccc(F)cc1 (stereo not given)	-126
COc1ccc(CNS(=O)(=O)c2cc3c(cc2C)N(C)CCO3)cc1	-65
CCc1ccc2[nH]c(C(=O)Nc3ccc(C)c(F)c3)cc2c1	-109.1
c1ccc2[nH]c(CSc3nc4ccccc4o3)nc2c1	-78
COc1cccc(C(=O)N=c2sc3c(C)ccc(OC)c3n2C)c1	-209
c1ccc(Cn2c(-c3ccco3)nc3nc4ccccc4nc32)cc1	-215
CC(=O)N1CCOc2ccc(S(=O)(=O)N3CCCCC3)cc21	-250
CCN1CCN(/C=N/c2nc(C)cs2)CC1	-83
Cc1ccc2cc3c(N)c4c(C)ccc(C)c4nc3nc2c1	-77
O=C(NCc1ccco1)c1sc2cc(Cl)ccc2c1Cl	-65.9
O=C(CCN1C(=O)/C(=C/C=C/c2ccccc2)SC1=S)Nc1nc2ccccc2s1	-61.7
SMILES	aSyn UTR act
CCCCCCCC(=O)Nc1ccc(C(=O)N/N=C/c2cccc([N+](=O)[O-])c2)cc1	–
COc1ccc(N2C(=O)c3ccccc3NC2c2ccc(OC)c(CSc3ccccn3)c2)cc1 (stereo not given)	-89
Cc1ccc(Nc2nc(-c3sc(N)nc3C)cs2)cc1	-133.5
Cc1ccccc1CSc1nnc(-c2cnccn2)n1C	-105
O=C(NC1CCCCC1)Sc1ccc(Cl)cc1	-71.7
Clc1ccc(CSc2ccc(-c3ccccn3)nn2)cc1	-132
COc1cc(C(=O)Oc2c(CN3CCOCC3)cc(Cl)c3cccnc23)cc(OC)c1OC	–
O=C(COc1ccc(C(=O)c2ccccc2)cc1)NCc1ccc(F)cc1	–
O=C(Nc1cccc(NC(=O)c2ccccc2Cl)c1)c1ccc([N+](=O)[O-])o1	–
